Assay outcomes deposited in PubChem by National Center for Advancing Translational Sciences (NCATS).
This is a sample that favours compounds with a hit; in the whole collection about 11% have one here.
BAZ2B inh – BAZ2B (human) inhibition. AlphaScreen BAZ2B-H3K14Ac peptide displacement. AID 504333. 360,000 tested, 4.4% active. Potency, µM (series often up to 114 µM), for the others: at the top dose activity change, negative = inhibition, usual class: inhibitors; further: potency means the concentration at half of the fitted maximal effect; on the % scale 0 is the no-effect control and ±100 the full control effect; nearly all actives have a fitted effect of over 60% in size
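AlphaScreen displacement: compounds (up to 110uM) incubated 30 min at room temperature with a preformed 50 nM BAZ2B/50 nM biotinylated H3K14Ac peptide complex in PBS pH 7.4 with Tween-20. Donor and acceptor beads at 10 ug/mL final added, 20 min light-protected before reading.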
JMJD2A Tudor – JMJD2A Tudor domain (human) inhibition; AID 504339; Potency, µM (top dose mostly 114 µM), inactives show at the highest dose activity change, negative = inhibition, most hits filed as inhibitors; 390,000 tested, 4.4% active; AlphaScreen JMJD2A-Tudor / H3K4me3 peptide binding; O75164; further: potency means the concentration at half of the fitted maximal effect; on the % scale 0 is the no-effect control and ±100 the full control effect; nearly all actives have a fitted effect of over 50% in size
HP1b binding inh – HP1-beta chromodomain-methylated histone interaction inhibition. P83916. AlphaScreen HP1-beta / biotin-H3K9me3 peptide binding. Potency, µM (doses to about 114 µM), for inactives: top-dose activity change, negative = inhibition, usual class: inhibitors. 390,000 tested, 0.56% active; further: potency means the concentration at half of the fitted maximal effect; nearly all actives have a fitted effect of over 70% in size
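HP1-beta protein (50 nM final) preincubated 30 min at room temperature with biotinylated H3(1-18)K9me3 peptide (50 nM) in PBS pH 7.4, 0.01% Tween-20, then compound added for 30 min. AlphaScreen streptavidin donor/nickel chelate acceptor beads (10 ug/mL final), 30 min dark, luminescence read.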
L3MBTL1 block – L3MBTL1 (human) inhibition. Q9Y468. AlphaScreen L3MBTL1–H3K9me1 peptide binding. Potency, µM (series often up to 57.1 µM), for the others: top-dose activity, negative = inhibition, usual class: inhibitors. 230,000 tested, 0.66% active; further: potency means the concentration at half of the fitted maximal effect; on the % scale 0 is the no-effect control and ±100 the full control effect; nearly all actives have a fitted effect of over 60% in size
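Displacement of a biotinylated histone H3(1-15) peptide monomethylated at Lys9 (75 nM) from L3MBTL1 (50 nM) was measured by AlphaScreen after a 30 min room-temperature compound incubation; cefsulodin titration served as intraplate control.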
G9a inh – G9a (human) methyltransferase inhibition | Q96KQ7 | AID 504332 | G9a H3K9 monomethylation, AlphaScreen, 2 h | 350,000 tested, 8.8% active | Potency, µM (series often up to 102 µM), without a hit: at the top dose activity, negative = inhibition, hits mostly inhibitors; further: potency means the concentration at half of the fitted maximal effect; on the % scale 0 is the no-effect control and ±100 the full control effect; nearly all actives have a fitted effect of over 75% in size
Target sequence (Q96KQ7 913-1193 limits assumed): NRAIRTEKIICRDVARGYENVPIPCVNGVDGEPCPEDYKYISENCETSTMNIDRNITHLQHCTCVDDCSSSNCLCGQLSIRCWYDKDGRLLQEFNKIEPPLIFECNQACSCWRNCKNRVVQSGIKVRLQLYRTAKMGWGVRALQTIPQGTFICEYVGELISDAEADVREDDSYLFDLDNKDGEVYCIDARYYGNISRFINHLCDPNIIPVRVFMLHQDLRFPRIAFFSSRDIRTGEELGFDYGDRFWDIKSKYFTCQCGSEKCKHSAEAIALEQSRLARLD
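Quantitative HTS format: methyltransferase activity on a biotin-tagged H3K9 peptide is measured by AlphaScreen, using a rabbit anti-monomethyl-H3K9 antibody with streptavidin donor and anti-IgG acceptor beads. Final levels are 20 nM enzyme, 500 nM peptide, 20 uM SAM; 2 h RT.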
PI5P4Ka inh – inhibitors of human PI5P4K alpha; P48426; PI5P4Kalpha enzyme, ADP-Glo luminescence, 60 min; hits give low values; max response, %; 330,000 tested, 1.2% active; AID 652105; active means max response of -50% or lower; inconclusive means between -30% and -50%; inactive means -30% or higher; further: value at the top dose of about 77 µM; on the % scale 0 is the no-effect control and ±100 the full control effect
Target sequence (P48426 whole entry, looked up): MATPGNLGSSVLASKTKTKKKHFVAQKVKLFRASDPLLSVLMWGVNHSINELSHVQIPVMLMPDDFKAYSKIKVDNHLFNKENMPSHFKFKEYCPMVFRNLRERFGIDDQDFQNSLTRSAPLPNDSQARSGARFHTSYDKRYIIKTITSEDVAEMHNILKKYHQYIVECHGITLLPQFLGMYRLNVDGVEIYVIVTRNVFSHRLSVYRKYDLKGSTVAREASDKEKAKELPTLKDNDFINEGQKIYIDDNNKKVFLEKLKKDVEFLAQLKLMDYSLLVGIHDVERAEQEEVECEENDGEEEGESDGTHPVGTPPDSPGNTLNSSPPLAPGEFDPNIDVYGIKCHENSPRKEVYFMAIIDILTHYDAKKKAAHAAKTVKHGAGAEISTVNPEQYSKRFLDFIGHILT
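Quantitative HTS of the MLSMR library against PI5P4Kalpha with substrate. ATP added last at 5 microM final; room temperature, 60 minutes. Remaining ATP depleted, ADP converted and read as luminescence.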
* hit, by the source's call; [ ] = another dose, or the depositor's remark. Unless noted, the call rests on the fitted dose curve; in most records, active means well fitted inhibition curve with a large enough effect; inconclusive means small, poorly fitted or top-dose-only effect; inactive means no such curve, though single readings can be large or run the other way.

C#CCOCCOCCOCCNc1nc(N2CCOCC2)nc(N2CCN(C(=O)[C@H](Cc3cc4ccccc4[nH]3)n3cc([C@@H](N)Cc4ccc(O)cc4)nn3)CC2)n1 was read as BAZ2B inh inconclusive, JMJD2A Tudor inconclusive, HP1b binding inh -7.4%, L3MBTL1 block -16.9%, G9a inh inconclusive and PI5P4Ka inh -2.4.
Screening COc1cc(C2c3c(oc4ccccc4c3=O)C(=O)N2c2nncs2)cc(OC)c1OC (stereo not given) returned BAZ2B inh 0.2%, JMJD2A Tudor -3.4%, HP1b binding inh 21.5% and G9a inh -6.5%[59 µM].
`COc1ccc(N(Cc2cccs2)C(=O)COc2ccc(C(C)C)cc2)cc1` gave BAZ2B inh 53.1%, JMJD2A Tudor 43.4%, HP1b binding inh 95.7% and G9a inh 75.8%[59 µM].
For COc1ccc(N(C(=O)c2ccco2)C(C(=O)NC2CCCC2)c2ccc(N(C)C)cc2)cc1 (stereo not given) the results were BAZ2B inh 50.1µM*, JMJD2A Tudor inconclusive, HP1b binding inh -25.7%, G9a inh 79.4µM* and PI5P4Ka inh 0.2.
O=c1c2ccccc2c(-c2ccccc2)nn1-c1cc(Cl)ccc1[N+](=O)[O-] was read as BAZ2B inh inconclusive, JMJD2A Tudor -28.8%[11.4 µM], HP1b binding inh -10.8%, L3MBTL1 block -13.1%, G9a inh -8.2%[59 µM] and PI5P4Ka inh -4.5.
`Cc1ccc(Nc2c([N+](=O)[O-])ccc3c2=NC2(CCCCC2)N=3)cc1` gave BAZ2B inh 3.55µM*, JMJD2A Tudor inconclusive, HP1b binding inh inconclusive, L3MBTL1 block -25.5%, G9a inh 4.47µM* and PI5P4Ka inh -9.5.
O=C(c1cc2c(=O)oc3ccccc3c2s1)N1CCN(c2cccc(Cl)c2)CC1 was read as BAZ2B inh 2.1%, JMJD2A Tudor -17.1%, HP1b binding inh 18.7% and G9a inh 5.4%[59 µM].
Screening CC(=O)C1=C(O)C(=O)N(c2ccc(O)cc2)C1c1ccccc1[N+](=O)[O-] (stereo not given) returned BAZ2B inh -27.9%, JMJD2A Tudor -7.5%, HP1b binding inh -3.1%, L3MBTL1 block 3.3%, G9a inh 14.1µM* and PI5P4Ka inh -18.8.
Screening COc1ccc(/C=C/C(=O)NC(=S)NNC(=O)c2cccs2)cc1 returned BAZ2B inh 10.1%, JMJD2A Tudor -7.1%, HP1b binding inh 20.5%, L3MBTL1 block 33.8%, G9a inh -50.7% and PI5P4Ka inh -12.7.
Screening COc1cc(C2CC(=O)Oc3c2c(=O)[nH]c2ccccc32)cc(OC)c1OC (stereo not given) returned BAZ2B inh -18.4%, JMJD2A Tudor 0.7%, HP1b binding inh 44.4% and G9a inh -44.6%[59 µM].
Cc1cccc(-n2ccnc2SCC(=O)N2CCCc3ccccc32)c1C was read as BAZ2B inh 50.1µM*, JMJD2A Tudor inconclusive, HP1b binding inh -26.9%, L3MBTL1 block -9.4%, G9a inh inconclusive and PI5P4Ka inh -2.8.
CCOC(=O)C(=N/O)/C(C)=N/NC(C)=O was read as BAZ2B inh -5.0%, JMJD2A Tudor -12.4%, HP1b binding inh 8.2%, G9a inh 7.08µM* and PI5P4Ka inh -11.7.
`O=C(O)CSc1nnc(CSc2nc3ccccc3s2)n1-c1ccccc1` gave BAZ2B inh -8.8%, JMJD2A Tudor 2.1%, HP1b binding inh 46.3%, L3MBTL1 block 6.4%, G9a inh 35.5µM* and PI5P4Ka inh -15.6.
COCCn1c(=O)c(-c2cccs2)nc2cnc(N(C)C)nc21 was read as G9a inh -1.9%[0.501 µM].
For Cc1cccc(-n2c(-c3csc(C(C)C)c3)n[nH]c2=S)c1 the results were BAZ2B inh -33.0%, JMJD2A Tudor inconclusive, HP1b binding inh 11.8% and G9a inh inconclusive.
`CCn1c(-c2cc(-c3ccc(C)c(C)c3)nc3ccccc23)n[nH]c1=S` gave BAZ2B inh inconclusive, L3MBTL1 block -24.0% and G9a inh 39.8µM*.
For Cc1ccc2nc(N3C(=O)C(O)=C(C(=O)c4ccc(C)o4)C3c3ccc(O)cc3)sc2c1 (stereo not given) the results were BAZ2B inh inconclusive, JMJD2A Tudor -46.1%, HP1b binding inh -9.5%, L3MBTL1 block inconclusive, G9a inh inconclusive and PI5P4Ka inh -57.8*.
Screening Cn1c(=S)[nH]c2cc(C(=O)N3CCN(C(=O)c4ccccc4)CC3)ccc2c1=O returned JMJD2A Tudor 79.4µM* and HP1b binding inh 46.8%.
CCOC(=O)c1ccccc1NC(=O)N1CCOc2ccc(Cl)cc21 was read as BAZ2B inh -31.6%, JMJD2A Tudor -20.4%, HP1b binding inh 35.2% and G9a inh inconclusive.
For Cn1c(=O)c(-c2cc(F)cc(F)c2)nc2cnc(Nc3ccccc3)nc21 the results were G9a inh 4.7%[0.501 µM].
O=C(CSc1nc(-c2ccccc2)cs1)Nc1ccccc1[N+](=O)[O-] was read as BAZ2B inh 25.1µM*, JMJD2A Tudor inconclusive, HP1b binding inh inconclusive, L3MBTL1 block inconclusive, G9a inh inconclusive and PI5P4Ka inh 8.8.
`Cc1ccc(-n2nnnc2CNC(=O)C(C)C)cc1C` gave BAZ2B inh 6.4%, JMJD2A Tudor 1.3%, HP1b binding inh 22.7%[57 µM] and G9a inh 2.5%[59 µM].
`COc1ccc(N2CCN(CCNC(=O)Nc3ccc(C)c(Cl)c3)CC2)cc1` gave BAZ2B inh -34.9%, JMJD2A Tudor -27.8%, HP1b binding inh 2.0%, G9a inh 25.1µM* and PI5P4Ka inh 2.1.
For CC(=O)C1=C(O)C(=O)N(CCc2c[nH]c3ccccc23)C1c1ccc(O)cc1 (stereo not given) the results were BAZ2B inh -30.9%, JMJD2A Tudor 89.1µM*, HP1b binding inh 8.0%, L3MBTL1 block -3.0% and G9a inh -23.0%[59 µM].
CNC(=S)N(Cc1ccco1)Cc1cc2cc(OC)ccc2[nH]c1=O was read as BAZ2B inh -7.5%, JMJD2A Tudor -22.5%, HP1b binding inh -2.7%, L3MBTL1 block 1.9% and PI5P4Ka inh -8.4.
CNc1oc(-c2ccccc2)nc1S(=O)(=O)c1ccc(C)cc1 was read as BAZ2B inh -20.4%, JMJD2A Tudor -17.2%, HP1b binding inh 32.5%, G9a inh inconclusive and PI5P4Ka inh -2.4.
Screening CN(CCc1ccccn1)C1CC(=O)N(c2ccc(Cl)cc2)C1=O (stereo not given) returned BAZ2B inh -3.9%, JMJD2A Tudor -21.5%, HP1b binding inh 48.2%, G9a inh 5.01µM* and PI5P4Ka inh 4.7.
